Source: PubChem (National Center for Advancing Translational Sciences (NCATS))
HCMV antiviral = blocks human cytomegalovirus replication | HFF cells, HCMV-luciferase reporter, 72 h; stronger effect = lower value | 410,000 tested, 4.5% active | activity change, negative = inhibition, % at 57.5 µM; in the data active = activity change below about -60%; inconclusive = no clear call, values can overlap the other calls; inactive = above about -39%
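Two compound doses tested in HFFs infected with HCMV-luciferase, MOI 1 PFU/cell, 72 h at 37C. Lysate luminescence read with OneGlo; data normalized against buffer-only and 10uM Salinomycin inhibitor controls.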
Lassa entry inh = inhibitors of Lassa virus binding or cell entry; Lassa virus pseudotype entry inhibition, cell reporter; Potency, µM (titrated, usually from 37.9 µM), inactives show at the top dose activity change, negative = inhibition, hits mostly inhibitors; 300,000 tested, 1.2% active; AID 540256; calls by dose curve; tested in HEK293 cells; also: potency is read from the fitted curve at half-maximal effect; nearly all actives have a fitted effect of over 50% in size
Marburg entry inh = Marburg virus entry inhibition; Potency, µM (titrated, usually from 37.8 µM), for inactives: top-dose activity change, negative = inhibition, usual class: inhibitors; Marburg virus pseudotyped entry inhibition, cell reporter; 300,000 tested, 1.8% active; calls by dose curve; tested in HEK293 cells; also: potency is read from the fitted curve at half-maximal effect
Giardia FBPA inh = Giardia lamblia aldolase inhibition; A8B2U2; purified Giardia FBPA; Potency, µM (titrated, usually from 59.6 µM), for the others: top-dose activity, negative = inhibition, usual class: inhibitors; 290,000 tested, 0.71% active; also: potency is read from the fitted curve at half-maximal effect; nearly all actives have a fitted effect of over 55% in size
Target sequence (A8B2U2 whole entry, looked up): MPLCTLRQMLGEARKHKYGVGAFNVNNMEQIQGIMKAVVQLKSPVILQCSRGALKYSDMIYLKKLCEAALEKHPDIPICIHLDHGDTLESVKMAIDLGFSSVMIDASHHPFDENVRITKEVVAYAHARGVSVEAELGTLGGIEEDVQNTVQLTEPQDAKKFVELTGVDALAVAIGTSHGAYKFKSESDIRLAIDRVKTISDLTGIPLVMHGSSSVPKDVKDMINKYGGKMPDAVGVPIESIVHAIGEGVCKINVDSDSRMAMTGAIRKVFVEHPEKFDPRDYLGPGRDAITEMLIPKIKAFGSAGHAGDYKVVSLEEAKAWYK
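40 nM FBPA preincubated 10 min at RT with compound (up to 57.5 uM final), then substrate plus GAPDH/TPI/NAD/arsenate coupling and diaphorase/resazurin added. Fluorescence read after 20 min at RT, 525/598 nm.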
FMDV inh = blocks foot and mouth disease virus; 410,000 tested, 1.2% active; FMDV antiviral cell-based qHTS; Potency, µM (doses to about 57.9 µM), for the others: at the top dose activity change, negative = inhibition, most hits filed as inhibitors; AID 1159524; calls by dose curve; tested in HEK293T cells; also: read-out not given here; potency is read from the fitted curve at half-maximal effect; nearly all actives have a fitted effect of over 45% in size
HCV inhibitor = HCV inhibition; AID 651820; Potency, µM (highest dose often 41.8 µM), for inactives: at the highest dose activity change, negative = inhibition, usual class: inhibitors; Huh7.5.1 HCVcc-Cre infection, luciferase reporter, 44 h; 340,000 tested, 3.4% active; also: potency is read from the fitted curve at half-maximal effect
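Whole-lifecycle infectious HCVcc-Cre system; cells 1,000/well, compound then virus (~0.5 moi) added 4 h after plating, 44 h culture. Luciferase read 15 sec following 15 min substrate incubation, room temp.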
* marks the source's active call; other numbers are inactive results; ? = inconclusive; . = no result shown; ! = not active in a repeat; [ ] = another dose, or the depositor's remark. Shown are actives, neighbours in structure and some others; about 8.3% of the full set was active somewhere. Unless noted, calls follow the shape of the dose curve; as a rule, active = well fitted curve in the direction sought with a large enough effect; inconclusive = small, poorly fitted or top-dose-only effect, or another doubt; inactive = no such curve, though single readings can be large; an effect the other way counts as inactive or inconclusive. % is scaled to controls: 0 for no effect and ±100 for the full control effect.

SMILES	HCMV antiviral	Lassa entry inh	Marburg entry inh	Giardia FBPA inh	FMDV inh	HCV inhibitor
Clc1cccc(N2Cc3cc(N4CCOCC4)ccc3-n3nncc3C2)c1	-19	.	.	.	-1%	.
COC(=O)COc1ccc(C2C(C(=O)OC)=C(C)NC3=C2C(=O)c2ccccc23)cc1OC (centres undefined)	-108*	-1%[46.1 µM]	10%[46.1 µM]	.	-16%	.
O=S(=O)(c1ccccc1)N1CCN(c2nc(-c3cccs3)nc3ccccc23)CC1	.	-3%	-1%	0%	.	4%
O=[N+]([O-])c1ccc(S(=O)(=O)Nc2nc3ccccc3nc2Nc2ccccc2)cc1	-80*	-21%	?	-7%	-16%	?
OCCCNc1nc(-c2ccc(Cl)cc2)nc2ccccc12	28	.	.	-8%	-21%	13µM*
O=C1/C(=C/c2ccccc2Cl)N2CCC1CC2	-67*	.	.	6%	-6%	-19%
COc1cc(S(=O)(=O)N2CCC(O)(c3cccc(C(F)(F)F)c3)CC2)ccc1-n1cnnn1	-27	0%	2%	1%	.	1.6µM*!
CCNC(=S)NNC(=O)c1ccccn1	51	?	?	?	-10%	-9%
O=C(O)C1(C(=O)O)CCC1.[NH2-].[NH2-].[Pt+2]	.	.	?	14µM*	.	.
CCCCNC(=O)c1nc2ccccc2nc1-c1cccc(OC(F)(F)F)c1	50	.	.	.	.	.
COC(=O)c1c(-c2ccc(OC)cc2)sc2ccc(N3CCOCC3)cc12	?	.	.	.	25%	13µM*
Cc1cn2c(=O)cc(COC(=O)c3ccc(NC(=O)COc4ccc(C)c(C)c4)cc3)nc2s1	-1	5%[46.1 µM]	.	.	-1%	.
Cc1ccc(-c2c(CN3CCN(c4cccc(C)c4)C(C)C3)csc2C)cc1 (centres undefined)	-32	-1%[46.1 µM]	.	.	?	.
Nc1ncc(S(=O)(=O)Nc2ccc(F)cc2F)cn1	38	2%[46.1 µM]	.	.	5%	.
c1csc(-c2nnc(NC3CCCCC3)c3ccccc23)c1	39	-17%	?	-5%	40µM*	?
COC(=O)N[C@@H](/C=C/c1ccccc1)C[N+](=O)[O-]	.	.	7%[14.2 µM]	0%	.	.
O=S(=O)(NCC(c1ccco1)N1CCN(c2ccc(F)cc2)CC1)c1ccc2c(c1)OCCO2 (centres undefined)	-75*	?	?	-2%	-39%	?
Cc1ccc(C(=O)Nc2ccccc2SCC2CSc3nc4ccccc4c(=O)n32)cc1 (centres undefined)	-85*	7.1µM*	3.2µM*	2%	-13%	-9%
FC(F)(F)C1=Nc2cccc3cccc(c23)N1	-13	?	4%	.	16µM*	16%
C[C@@](N)(Cc1ccc(O)c(O)c1)C(=O)O	.	.	?	22µM*	-7%	.
C#CCCCON=C1C[C@@H](O)[C@@H](O)[C@@H]2[C@H]3C(=O)N(C(C)(C)C)C(=O)[C@@H]3CC[C@H]12	.	.	12%[14.2 µM]	.	.	.
O=C(Nc1ccccc1SCC1CSc2nc3ccccc3c(=O)n21)c1cccc(Cl)c1 (centres undefined)	-96*	2.5µM*	?	-5%	0%	-5%
Cc1ccc2nc(N(CCCN(C)C)C(=O)c3cc(-c4cccs4)nc4ccccc34)sc2c1	23	.	.	?	-18%	11µM*
CCCCc1nc(N2CCN(C(=O)c3ccco3)CC2)c(C#N)c2c1CCCC2	0	.	.	.	?	14µM*
Clc1ccccc1CN(Cc1ccccc1)c1ncnc2nc[nH]c12	-28	?	?	?	?	-4%
SMILES	HCMV antiviral	Lassa entry inh	Marburg entry inh	Giardia FBPA inh	FMDV inh	HCV inhibitor
COc1ccc(-c2cc(C(F)(F)F)nc(S(=O)(=O)CCCC(=O)Nc3cccc(O)c3)n2)cc1OC	-99*	?	?	0%	20µM*	11µM*
Cc1ccc(-n2ncc3c(SCc4cccnc4)ncnc32)c(C)c1	-84*	2.8µM*	?	5%	-27%	11µM*
Cc1cccc(-n2ncc3c(N4CCCCCC4)ncnc32)c1	-61*	-5%[46.1 µM]	.	.	16µM*	.
CN(C)c1ccc(-c2cncnc2-n2ccnc2)cc1	.	.	.	?	-13%	.
O=C1[C@@H]2[C@H]3[C@H](O)[C@H](O)CC(=NOC[C@@H](O)COCc4ccco4)[C@@H]3CC[C@H]2C(=O)N1C1CCCCC1	.	.	-22%[14.2 µM]	.	.	.
O=C(Nc1cc2c3c(c1)CC(=O)N3CCC2)c1ccccc1Br	-11	-4%	2%	.	31%	10µM*
Cn1cnc([N+](=O)[O-])c1Sc1ccc([N+](=O)[O-])cc1	0	-29%	?	0%	22µM*	-3%
CCOc1ccc(N(CC(=O)NC2CCCCC2)C(=O)CSc2nnc(COc3ccccc3)o2)cc1	27	-5%	-9%[46.1 µM]	-7%	-18%	?
COC(=O)C1=C(c2ccc(OCc3ccccc3)cc2)C[C@@H]2CC[C@H]1N2C(=O)NCCCc1ccccc1	?	.	.	.	-21%	6.3µM*
CCN(CC)S(=O)(=O)c1ccc(NCCCn2ccnc2)c([N+](=O)[O-])c1	-62*	-25%[46.1 µM]	?	-2%	-12%	4%
NC(=N\N=Cc1ccccc1)/C(N)=N/N=Cc1ccccc1	?	1%	-13%	.	18%	-1%
COc1ccc(-c2nc3cc(F)ccc3cc2CN(C(=O)c2cccc(OC)c2)C2CC2)cc1	.	.	.	.	-11%	.
Cc1[nH]n(-c2ccccc2)c(=O)c1N=Nc1ccc(F)cc1	61	5%[46.1 µM]	?	?	24%	14%
COC(=O)c1nc2ccc(N3CCOCC3)cc2c(C)c1C(=O)OC	-4	-2%	?	7.9µM*	5%	3%
CC(C)CN1CCNC(=O)C1CC(=O)NCCc1cnn(-c2ccccc2)c1 (centres undefined)	-2	10%	9%[46.1 µM]	-3%	-5%	-5%
CCOC(=O)c1ccc(NS(=O)(=O)c2cc3c4c(c2)CCN4C(=O)CC3)cc1	-81*	?	-7%	.	21%	10%
Cc1ccc(C(=O)NN2C(=O)CSC2=S)cc1	44	8%	3%	-5%	-18%	-16%
Cn1ncc2c(O/N=C(\N)c3ccc(C(F)(F)F)cc3)ncnc21	-19	.	.	3%	22µM*	?
Cc1cccc(-n2ncc3c(N4CCC(C)CC4)ncnc32)c1	147	.	.	0%	4%	-3%
Nn1c(SCc2ccccc2)nc2c(cnn2-c2ccccc2)c1=O	29	.	.	-4%	22%	-11%
Nc1nc(SCC(=O)c2ccc(F)cc2)n[nH]1	-4	10%[46.1 µM]	6%[46.1 µM]	-1%	-2%	12%
